Source: PubChem (National Center for Advancing Translational Sciences (NCATS))
Rows were chosen to be rich in hits. Some 7.9% of all compounds tested hit in one or more screens of this group.
SW480 rereplic: inducers of DNA re-replication in SW480 colon cancer cells; SW480 DNA re-replication, Hoechst DNA content imaging, 48 h; Potency, µM (titrated, usually from 46.1 µM), usual class: activators; 340,000 tested, 1.8% active; also: nearly all actives have a fitted effect of over 55% in size
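Quantitative HTS format with DMSO vehicle controls; 48 hr drug incubation at 37 C, then 40 min Hoechst staining and scanning imager measurement at 405 nm excitation.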
MCF10A rerep: inducers of DNA re-replication in MCF 10A breast cells; MCF 10A DNA re-replication, Hoechst nuclear intensity, 48 h; Potency, µM (top dose mostly 46.1 µM), actives largely listed as activators; 350,000 tested, 2.9% active; also: nearly all actives have a fitted effect of over 50% in size
HT1080NT lethal: kills 2HG-producing HT-1080-NT fibrosarcoma cells. 360,000 tested, 1.6% active. Potency, µM (top dose mostly 46.1 µM), hits mostly cytotoxic. HT-1080-NT fibrosarcoma viability, CellTiter-Glo ATP luminescence, 48 h;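 also: NT is the 2HG producing partner of a matched IDH1 knockdown line; nearly all actives have a fitted effect of over 55% in size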
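Luminescent CellTiter-Glo readout after 48 hours of compound exposure at 37 degrees C defined viability of HT-1080-NT cells. Activity was normalized to DMSO wells and cell-free media wells; concentration-response curves were fitted and assigned curve classes.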
HT1080 IDH1KD tx: HT-1080 IDH1 knockdown cell toxicity (counter line). 360,000 tested, 2% active. AID 686971. Potency, µM (series often up to 46.1 µM), actives largely listed as cytotoxic. HT-1080 IDH1 knockdown viability, ATP luminescence, 48 h
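Using the IDH1-knockdown HT-1080 line run in the same batch and compound series as the NT line, viability after 48 h at 37 °C was determined by CellTiter-Glo luminescence and expressed as % activity.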
KB-3-1 cytotox: KB-3-1 parental cell cytotoxicity; 400,000 tested, 1.4% active; Potency, µM (titrated, usually from 46.1 µM), hits mostly cytotoxic; AID 1347075; KB-3-1 viability, CellTiter-Glo ATP luminescence, 72 h; also: nearly all actives have a fitted effect of over 60% in size
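Cells are dispensed, compounds pinned in, plates held at 37 °C for 72 h, then CellTiter-Glo is added and luminescence read after 10 minutes. Cell line: parental KB-3-1 in phenol-red-free DMEM, 10% FBS.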
KB-V1 cytotox: KB-V1 MDR subline cytotoxicity | KB-V1 MDR cells viability, CellTiter-Glo, 72 h | Potency, µM (top dose mostly 46.1 µM), usual class: cytotoxic | 400,000 tested, 3.4% active | AID 1347076; also: nearly all actives have a fitted effect of over 60% in size
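Drug-selected KB-V1 cells, grown in DMEM lacking phenol red with 10% FBS, receive compound titrations; after three days at 37 degrees C, surviving cell ATP is quantified by CellTiter-Glo luminescence and responses normalized and curve-fitted.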
Large screens that a line does not name were inactive. Calls follow the shape of the dose curve; as a rule, active = well fitted curve in the direction sought with a large enough effect; inconclusive = small, poorly fitted or top-dose-only effect, or another doubt; inactive = no such curve, though single readings can be large; an effect the other way counts as inactive or inconclusive.

CC(NS(=O)(=O)c1ccc(F)cc1)C(=O)Nc1ccc2c(c1)OCCO2 (stereo unspecified)	SW480 rereplic 21µM
C=CCn1c(=O)c2c(nc(-c3ccc(S(=O)(=O)O)cc3)n2C)n(C)c1=O	none
O=[N+]([O-])c1cccc(/C=N\N2CCN(c3ccc(Cl)cc3)CC2)c1	none
COc1ccc2c(c1)c(=O)oc1cc(OCC(=O)NC3CCCCC3)ccc12	MCF10A rerep 10.3µM
C/C(=N\Nc1ccc(C(F)(F)F)cn1)c1ccncc1	KB-V1 cytotox inconclusive
CC(C)(C)c1ccc(NC(=O)c2cc(C3CCCN(S(=O)(=O)c4cccc5cccnc45)C3)on2)cc1 (stereo unspecified)	HT1080 IDH1KD tx inconclusive, KB-3-1 cytotox inconclusive, KB-V1 cytotox 23µM (no result: SW480 rereplic, MCF10A rerep)
O=S(=O)(c1cccc(-c2nc3ccccc3s2)c1)N1CCOCC1	KB-3-1 cytotox inconclusive, KB-V1 cytotox 16.4µM
COc1ccc(-c2nnc(SCC(=O)Nc3cccc(F)c3)s2)cc1	none (no result: SW480 rereplic, MCF10A rerep, HT1080NT lethal, HT1080 IDH1KD tx)
CCn1cc(C(=O)NCc2ccco2)c(=O)c2cc(S(=O)(=O)N3CCc4ccccc4C3)ccc21	MCF10A rerep inconclusive, HT1080NT lethal inconclusive, HT1080 IDH1KD tx inconclusive, KB-3-1 cytotox 23µM
COc1ccc(-c2csc(Cc3nnc(N4CCOCC4)n3-c3ccccc3)n2)cc1	KB-V1 cytotox 18µM
COCCOC(=O)C1=C(C)N(Cc2ccccc2)C(=O)NC1c1ccc(OC)cc1 (stereo unspecified)	MCF10A rerep inconclusive, KB-V1 cytotox 13µM
Cc1c(C(=O)C(=O)N2c3ccccc3CC2C)c2ccccc2n1C (stereo unspecified)	SW480 rereplic inconclusive, MCF10A rerep inconclusive, HT1080NT lethal inconclusive, HT1080 IDH1KD tx inconclusive, KB-3-1 cytotox 23µM, KB-V1 cytotox 21µM
CN(C)c1ccc(C(=O)OCC(=O)c2cccs2)cc1	MCF10A rerep inconclusive
O=C(C(=Cc1ccc(F)cc1)C(=O)c1ccccc1)c1ccccc1	HT1080NT lethal inconclusive, HT1080 IDH1KD tx inconclusive, KB-3-1 cytotox 18.4µM, KB-V1 cytotox 20.6µM (no result: SW480 rereplic, MCF10A rerep)
CCCC1=NN2C(=N)/C(=C\c3cc(C)n(-c4cc(C)cc(C)c4)c3C)C(=O)N=C2S1	MCF10A rerep 21µM, KB-V1 cytotox inconclusive
O=C(CSc1ncn[nH]1)Nc1ccccc1Sc1ccc(Cl)cc1	MCF10A rerep inconclusive
CCOc1nc2cnccc2n(CC(=O)Nc2c(F)c(F)cc(F)c2F)c1=O	none
COc1ccc(OC)c(CCNc2ncnc3onc(-c4ccc(Cl)cc4)c23)c1	none (no result: SW480 rereplic, MCF10A rerep, HT1080NT lethal, HT1080 IDH1KD tx)
NC(=O)COc1ccc(C(=O)/C=C2/C(=O)Nc3ccccc32)cc1	SW480 rereplic 23µM, MCF10A rerep inconclusive, HT1080 IDH1KD tx inconclusive
CS(=O)(=O)c1ccc2nc(NC(=O)c3cccs3)sc2c1	HT1080NT lethal inconclusive, HT1080 IDH1KD tx 23.1µM, KB-3-1 cytotox inconclusive, KB-V1 cytotox inconclusive
OC(COc1ccc2c(c1)OCO2)CN1CCCCC1 (stereo unspecified)	none
COc1ccc(N(CC(=O)NCC2CCCO2)C(=O)CCC(=O)Nc2nccs2)cc1 (stereo unspecified)	KB-V1 cytotox inconclusive
CC(C(=O)Nc1cccc([N+](=O)[O-])c1)N1CCN(C/C=C/c2ccccc2)CC1 (stereo unspecified)	KB-V1 cytotox 3.7µM
CCc1nnc(NC(=O)CSc2nc3[nH]ncc3c(=O)[nH]2)s1	none
O=C(CNC(=S)N(CCCN1CCOCC1)Cc1cccs1)NCCCN1CCOCC1	none
Nc1ccc2c(c1)ncn2CCCn1cnc2cc(N)ccc21	none
Cc1ccc2nc(-c3ccc(NC(=O)CCS(=O)(=O)c4ccccc4)cc3)sc2c1	SW480 rereplic inconclusive
CC(=O)Nc1ccc(NC(=O)CSc2nnc3ccc(-c4ccccn4)nn23)cc1	none
Cn1c(C(=O)N2CCCC(C(=O)NCCCSC3CCCCC3)C2)cc2sccc21 (stereo unspecified)	KB-V1 cytotox 8.2µM
O=C1CCCc2[nH]c3cccc(/C(=C/c4ccccc4)c4ccccc4)c3c21	MCF10A rerep inconclusive, KB-V1 cytotox inconclusive
CCOc1ccc(NC(=O)C2CCCCN2S(=O)(=O)c2ccccc2)cc1 (stereo unspecified)	KB-3-1 cytotox inconclusive, KB-V1 cytotox inconclusive
COc1ccc(NC(=O)/C=C/c2ccc(S(=O)(=O)N3CCOCC3)cc2)cc1	KB-V1 cytotox inconclusive
